# From PubChem BioAssay
# Calls of active or inactive are those of the source.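 How the source made its calls, unless noted: active means inhibition at or above 50% relative to wild type and mutant plate controls; inactive means inhibition below 50%.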
# Experiments:
# [1] = inhibitors of TNFa-induced NFkB p65 translocation, primary screen, imaging, HUVEC, MLSMR starter and 10KST1 sets (AID 438;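 active means inhibition above 20% together with a positive visual image hit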;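 further: compound added about 3h40 before a 20 min TNFalpha stimulation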;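 on inhibition: signal is the nuclear over cytoplasmic p65 intensity ratio per well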); details: HUVEC TNFa-induced p65 nuclear translocation; cell count: measured here: nuclei count (cytotoxicity indicator), at 2.08 µM; inhibition: at 2 µM, stronger effect = higher value, 0% TNFa-plus-vehicle, 100% no-TNFa wells
# [2] = endothelial E-selectin expression blockers – imaging, HUVEC, immunofluorescence, MLSMR starter and 10KST1 sets, primary screen (AID 487;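 active means visually confirmed hit in the image check and inhibition above 20%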;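 on inhibition: signal is fraction of cell area covered by stained E-selectin grains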;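 on nuclei count: 100% = median nuclei count of all wells on the same plate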); details: HUVEC TNFalpha-induced E-selectin immunofluorescence imaging, at 2 µM; inhibition: stronger effect = higher value; nuclei count: measured here: cell number, toxicity
# [3] = Primary imaging screen for DUSP6 inhibitors that restore phospho-Erk in transfected HeLa cells, chemical complementation (AID 609;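 active means compounds giving at least 50% inhibition in the cell-based MKP-3 phosphatase rescue imaging test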;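 on inhibition: phospho-Erk level distribution per well compared with pooled transfected vehicle control wells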); details: HeLa MKP-3 transfected, phospho-Erk imaging KS statistic, at 10 µM, cells stimulated with TPA for 15 min
# [4] = target: Dual specificity protein phosphatase 6 (Homo sapiens) (UniProt Q16828); assay: as above; details: HeLa MKP-3 transfected, phospho-Erk imaging KS statistic; at 10 µM; stronger effect = higher value; cells stimulated with TPA for 15 min
# Chain of Dual specificity protein phosphatase 6 (Homo sapiens) (Q16828 whole entry, looked up): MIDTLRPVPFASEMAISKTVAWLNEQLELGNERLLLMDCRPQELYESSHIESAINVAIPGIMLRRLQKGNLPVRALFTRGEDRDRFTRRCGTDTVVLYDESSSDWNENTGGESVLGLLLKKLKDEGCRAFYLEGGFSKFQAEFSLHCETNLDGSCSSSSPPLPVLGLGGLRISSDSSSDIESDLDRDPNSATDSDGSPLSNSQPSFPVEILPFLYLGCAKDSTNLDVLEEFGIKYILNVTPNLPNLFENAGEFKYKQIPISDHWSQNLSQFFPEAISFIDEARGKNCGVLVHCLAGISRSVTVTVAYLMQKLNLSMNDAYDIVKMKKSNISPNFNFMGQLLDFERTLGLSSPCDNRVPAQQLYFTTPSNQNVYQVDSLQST
# [5] = target: Voltage-gated potassium channel subunit beta-2 (Rattus norvegicus) (UniProt P62483); assay: inhibitors of rat Kvbeta2 reductase activity – biochemical, NADPH fluorescence, primary screen (AID 622;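 active means fluorescence slope higher than the sample average by over 3 SD, cut at about -0.22 in these data, passing the limit was not always enough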;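 further: slope of raw intensity against log time taken from 70 to 1610 s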); details: recombinant KvBeta, 4-cyanobenzaldehyde reduction, at 10 µM, stronger effect = higher value
# Chain of Voltage-gated potassium channel subunit beta-2 (Rattus norvegicus) (P62483 whole entry, looked up): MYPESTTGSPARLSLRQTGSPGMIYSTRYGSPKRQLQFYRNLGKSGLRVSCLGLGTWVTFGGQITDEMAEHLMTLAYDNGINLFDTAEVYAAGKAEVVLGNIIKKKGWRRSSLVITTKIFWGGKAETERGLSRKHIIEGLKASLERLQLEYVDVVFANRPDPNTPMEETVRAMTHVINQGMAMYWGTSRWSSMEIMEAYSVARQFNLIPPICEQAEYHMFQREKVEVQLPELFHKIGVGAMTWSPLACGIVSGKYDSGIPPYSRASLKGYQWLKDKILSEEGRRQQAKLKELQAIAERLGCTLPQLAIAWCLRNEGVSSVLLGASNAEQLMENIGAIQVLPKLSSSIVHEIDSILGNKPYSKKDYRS
# [6] = target: Voltage-gated potassium channel subunit beta-2 (Rattus norvegicus) (UniProt P62483); assay: enhancers of rat Kvbeta2 NADPH turnover – biochemical, NADPH fluorescence, primary screen (AID 623;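 active means NADPH fluorescence slope more negative than the mean of all samples by about 3 SD, 99.7% confidence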;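 further: fluorescence intensity change per second fitted from 20 to 320 s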); details: Recombinant KvBeta, NADPH fluorescence decrease slope, 10 min; at 10 µM; stronger effect = lower value
# [7] = target: Alpha-2C adrenergic receptor (Homo sapiens) (UniProt P18825); assay: compounds altering alpha2C-coupled GIRK flux – cell-based, HEK293 alpha2C/GIRK1/2, thallium flux, primary screen (AID 624;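 active means fluorescence slope after compound addition differing from the mean of all screened samples at 99.7% confidence, in either direction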;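 further: slope of fluorescence ratio to pre-addition baseline per second over 15 to 24 s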); details: thallium flux BTC fluorescence, at 10 µM, actives lie on both sides
# Chain of Alpha-2C adrenergic receptor (Homo sapiens) (P18825 whole entry, looked up): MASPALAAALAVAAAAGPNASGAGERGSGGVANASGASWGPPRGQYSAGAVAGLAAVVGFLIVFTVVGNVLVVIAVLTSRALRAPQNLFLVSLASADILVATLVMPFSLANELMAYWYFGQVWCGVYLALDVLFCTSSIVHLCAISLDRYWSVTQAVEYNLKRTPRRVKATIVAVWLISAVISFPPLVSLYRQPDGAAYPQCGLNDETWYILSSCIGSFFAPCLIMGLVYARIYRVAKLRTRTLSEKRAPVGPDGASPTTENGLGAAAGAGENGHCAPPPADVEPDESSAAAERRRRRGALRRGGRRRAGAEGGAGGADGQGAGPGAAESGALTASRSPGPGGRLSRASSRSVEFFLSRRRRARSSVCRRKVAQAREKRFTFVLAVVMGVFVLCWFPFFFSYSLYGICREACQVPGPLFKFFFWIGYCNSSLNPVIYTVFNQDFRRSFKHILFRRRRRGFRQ
# [8] = inhibitors of larval lipid processing in zebrafish, primary screen, whole organism, PED6 fluorescence, gall bladder and intestine (AID 686;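 active means a full or partial loss of lipid-probe fluorescence in the fish gall bladder, intestine or both, judged by eye; inactive means no fluorescence loss, or compound toxic to the fish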;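 further: larvae 5 to 7 days old with five fish per well; signal comes from phospholipase A2 cleavage of quenched PED6 carried via bile; overnight exposure to compound and PED6 before scoring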); details: Zebrafish larvae PED6 lipid processing, fluorescence scoring; screened at 20 µM (by protocol)
# [9] = loss of swimming-algae plug formation – whole organism, Chlamydomonas reinhardtii, WT vs cilia-less mutant, absorbance, 96-well, primary screen (AID 463189); details: Chlamydomonas reinhardtii gravitaxis, OD600 absorbance, 2 days; at 10 µM; stronger effect = higher value;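 further: 0% = wild type cc124 cells in DMSO and 100% = ciliumless bld1 mutant cells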
# [10] = target: Muscarinic acetylcholine receptor M4 (Homo sapiens) (UniProt P08173); assay: M4-linked GIRK flux change, two-sided – cell-based, HEK293 M4/GIRK, thallium flux, BTC-AM, M4 allosteric agonist project, primary screen (AID 625;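 active means fluorescence slope after compound addition differing from the mean of all tested samples at 99.7% confidence, mostly higher but some lower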;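 further: thallium influx through GIRK channels coupled to M4 in HEK293 cells with BTC-AM dye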); details: at 10 µM, actives lie on both sides
# Chain of Muscarinic acetylcholine receptor M4 (Homo sapiens) (P08173 whole entry, looked up): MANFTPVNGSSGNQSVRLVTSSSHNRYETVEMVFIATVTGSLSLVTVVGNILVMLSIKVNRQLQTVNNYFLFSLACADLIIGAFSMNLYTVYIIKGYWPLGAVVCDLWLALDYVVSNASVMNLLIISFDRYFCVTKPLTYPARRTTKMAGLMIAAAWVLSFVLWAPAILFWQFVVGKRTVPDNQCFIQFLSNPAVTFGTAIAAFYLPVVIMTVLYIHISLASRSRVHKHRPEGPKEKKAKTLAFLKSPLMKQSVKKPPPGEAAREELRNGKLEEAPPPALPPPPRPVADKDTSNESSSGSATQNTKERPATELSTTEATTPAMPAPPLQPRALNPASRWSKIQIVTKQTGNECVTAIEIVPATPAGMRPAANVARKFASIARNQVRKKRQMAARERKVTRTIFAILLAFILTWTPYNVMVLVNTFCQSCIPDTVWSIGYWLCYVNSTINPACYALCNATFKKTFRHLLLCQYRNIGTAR
# [11] = measured here: cell density z-score
# [12] = measured here: nuclear c-Myc green intensity z-score
# [13] = measured here: nuclear pErk red intensity z-score, stronger effect = higher value
Compound,cell count [1],inhibition [1],inhibition [2],nuclei count [2] [%],"z-score [3, 11]","z-score [3, 12]","z-score [3, 13]",inhibition [4],fluorescence slope [5],NADPH fluorescence slope [6],slope [7],outcome [8],inhibition [9],fluorescence slope [10]
CCOC(=O)c1[nH]c2cc3c(cc2c1NC(=O)CN1CCC2(CC1)OCCO2)OCO3,466,-3.8% (inactive),7.6% (inactive),111,0.45,1.98,-0.82,22.8% (inactive),-0.0748 (inactive),5.8e-07 (inactive),0.00639 (inactive),inactive,-16.4% (inactive),–
Nc1[nH]nc2nc(NCc3ccccc3)c3c(c12)CCN(Cc1ccccc1)C3,638,-12.3% (inactive),20% (inactive),190,1.59,-1.42,-0.833,15.1% (inactive),-0.502 (inactive),-6.3e-05 (inactive),0.00406 (inactive),inactive,6.13% (inactive),–
CCN1CC=C2C(C#N)=C(N)C(C#N)(C#N)[C@H](c3cccc(OC)c3OC)[C@H]2C1,560,-11.4% (inactive),26.9% (inactive),113,1.15,1.25,-1.6,-3.95% (inactive),-0.449 (inactive),-6e-06 (inactive),-4.3e-17 (inactive),inactive,-15.5% (inactive),–
Cn1nnnc1-c1cc(Br)ccc1NC(=O)c1ccccc1,397,-1.8% (inactive),-2.9% (inactive),93.6,-0.94,1.01,-1.17,-8.27% (inactive),-0.39 (inactive),7.2e-07 (inactive),0.00973 (inactive),inactive,-4.44% (inactive),–
CC(=O)Nc1cnc2ccccc2n1,626,-12.5% (inactive),17.9% (inactive),160,-0.876,0.21,0.164,-6.06% (inactive),-0.397 (inactive),-5.9e-05 (inactive),0.00508 (inactive),inactive; toxic,-0.95% (inactive),–
Cc1ccc(N2C(=O)[C@@H]3[C@H](C2=O)C2CCCN2[C@@H]3C(=O)c2ccccc2)cc1 (stereo partly specified),329,-6.6% (inactive),-25.8% (inactive),146,1.29,-0.857,1.07,-8.59% (inactive),-0.42 (inactive),-0.000146 (inactive),0.00854 (inactive),inactive,0.279% (inactive),–
CCOP(=O)(c1ccccc1)c1nc(-c2ccccc2C)oc1N1CCCCC1 (stereo unspecified),603,-2.4% (inactive),-34% (inactive),167,-0.907,0.675,1.07,13.2% (inactive),-0.49 (inactive),-0.000125 (inactive),0.00422 (inactive),inactive,56.6% (active),–
Cn1ncc(N=Cc2ccccc2O)c1C(=O)Nc1ccccc1,635,-3.8% (inactive),-20.9% (inactive),140,-0.0255,0.841,1.17,4.25% (inactive),-0.5 (inactive),-0.000122 (inactive),0.00441 (inactive),inactive,0.038% (inactive),–
O=C1CCC(=O)N1CN(Cc1ccco1)CN1C(=O)CCC1=O,512,-4.8% (inactive),-33.2% (inactive),158,2.24,-1.47,0.89,37.7% (inactive),-0.376 (inactive),-1.3e-05 (inactive),–,inactive,13.2% (inactive),0.00674 (inactive)
Cn1c(N2CCOCC2)nc2c1c(=O)n(Cc1ccc(Cl)cc1)c(=O)n2C,644,12.1% (inactive),-31.1% (inactive),101,0.134,0.368,0.486,-2.09% (inactive),-0.446 (inactive),-3.4e-05 (inactive),–,inactive,-7.86% (inactive),0.00452 (inactive)
Cn1c(=O)c2c(nc(NCC(O)CO)n2CCc2ccccc2)n(C)c1=O (stereo unspecified),693,2% (inactive),-108% (inactive),172,0.322,-1.96,-0.0564,19.8% (inactive),-0.483 (inactive),-1e-05 (inactive),–,inactive,24.7% (inactive),0.00665 (inactive)
CC(NC(=O)NC(N)=O)(C(F)(F)F)C(F)(F)F,674,6.8% (inactive),-84.9% (inactive),109,0.562,0.75,0.26,13.9% (inactive),-0.534 (inactive),-1.1e-05 (inactive),–,inactive,21.5% (inactive),0.00493 (inactive)
